# Compounds with a hit are over-represented: about 18% of the library has one in this group of screens.
# IL1B secr inh: inhibitors of inflammasome signaling (IL-1 beta secretion). THP-1 LPS/ATP IL-1B secretion, AlphaLISA, 16 h; stronger effect = lower value. actives 4.7% (n = 360,000). activity change, % at 57.5 µM; in the data active means activity change below about -50%; inconclusive means mostly about -30% to -49%
#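 Secreted IL-1B measured by AlphaLISA bead assay after 16 h compound exposure of THP-1 cells; compounds (final up to 57.5 uM) added 1 h before LPS (250 ng/mL) and ATP (1.25 mM) stimulation; lower signal means less secretion.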
# DT40 TDP1 CPT: DT40-hTDP1 cell growth loss with CPT. Potency, µM (top dose mostly 46.2 µM), without a hit: at the top dose activity change, negative = growth inhibition, usual class: inhibitors. chicken DT40 Tdp1-/-;hTDP1 cells + 20 nM CPT, ATP luminescence, 48 h. actives 12% (n = 420,000); further: potency means the concentration at half of the fitted maximal effect; nearly all actives have a fitted effect of over 55% in size
#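 Cell growth measured by CellTiter-Glo luminescence after a minimum 48 h, 37 C compound exposure with 20 nM CPT in Tdp1-knockout DT40 cells stably expressing hTDP1, seeded 400/well; qHTS titration format.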
# RORg inh: ROR gamma (mouse) transcription inhibition | Drosophila S2 Gal4-RORgamma UAS-luciferase reporter, 20 h | Potency, µM (series often up to 53.6 µM), inactives show at the highest dose activity change, negative = inhibition, usual class: inhibitors | actives 5.4% (n = 310,000) | P51450 | AID 2551; further: potency means the concentration at half of the fitted maximal effect; nearly all actives have a fitted effect of over 60% in size
# Target sequence (P51450 whole entry, looked up, the tested form may be a part): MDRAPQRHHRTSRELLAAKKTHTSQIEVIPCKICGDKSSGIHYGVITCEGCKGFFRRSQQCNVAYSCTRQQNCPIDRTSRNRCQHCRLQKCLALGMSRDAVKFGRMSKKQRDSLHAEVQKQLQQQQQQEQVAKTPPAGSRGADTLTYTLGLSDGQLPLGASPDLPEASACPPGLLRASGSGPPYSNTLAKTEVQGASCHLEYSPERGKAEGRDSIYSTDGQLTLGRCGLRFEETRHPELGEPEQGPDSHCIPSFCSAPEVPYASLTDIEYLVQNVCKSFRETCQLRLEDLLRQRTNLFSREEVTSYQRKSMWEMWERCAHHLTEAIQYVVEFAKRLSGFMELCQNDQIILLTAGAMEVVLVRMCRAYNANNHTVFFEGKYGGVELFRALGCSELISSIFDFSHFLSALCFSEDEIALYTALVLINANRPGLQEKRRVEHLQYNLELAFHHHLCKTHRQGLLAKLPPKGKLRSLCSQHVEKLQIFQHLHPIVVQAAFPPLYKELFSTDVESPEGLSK
#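 Read-out: Photinus luciferase luminescence; inhibitors lower reporter signal. Insect Schneider cells with Gal4-ROR gamma fusion under metallothionein promoter, UAS reporter; 700 uM final copper sulfate induction, 20 hr, ambient temperature.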
# VP16 counter: counter-screen for ROR gamma inhibitors: Gal4-VP16 reporter | Drosophila S2 Gal4-VP16 UAS-luciferase, luminescence, 20 h | Potency, µM (series often up to 53.6 µM), for the others: top-dose activity, negative = inhibition, most hits filed as inhibitors | actives 3.5% (n = 310,000);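 further: Gal4-VP16 expression switched on by copper sulfate through the metallothionein promoter; potency means the concentration at half of the fitted maximal effect; nearly all actives have a fitted effect of over 50% in size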
# LDHA block: inhibitors of human lactate dehydrogenase A; activity change, % (values are at about 110 or 230 µM); purified LDHA, NADH/diaphorase-resazurin fluorescence; stronger effect = lower value; actives 0.15% (n = 480,000); in the data active means activity change below about -30%; inconclusive means mostly about -25% to -30%;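 further: plate controls were DMSO wells for no effect and wells without enzyme for full effect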
#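 Human LDH5 at 2 nM final in Tris HCl pH 7.4 with 0.06 mM NADH and 0.2 mM pyruvate, reacted 5 minutes at room temperature. Remaining NADH coupled via diaphorase/resazurin; resorufin fluorescence read at 0 and 20 minutes, normalized to enzyme-free and DMSO wells.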
# TDP1 cell noCPT: qHTS for Inhibitors of human tyrosyl-DNA phosphodiesterase 1 (TDP1): qHTS in cells in absence of CPT | DT40 Tdp1-/- hTDP1 cells, no CPT, ATP luminescence, 48 h | Potency, µM (highest dose often 46.2 µM), for the others: at the highest dose activity change, negative = growth inhibition, usual class: inhibitors | actives 15% (n = 420,000) | AID 686978, 2013; further: potency means the concentration at half of the fitted maximal effect; nearly all actives have a fitted effect of over 55% in size
#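 DT40 Tdp1-/-;hTDP1 cells, no CPT (DMSO vehicle only), 400 cells/well; compounds pin-transferred; ≥48 hr, 37 °C; CellTiter-Glo 30 min RT dark, luminescence read.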
# Numbers without * were called inactive; ? = inconclusive; nt = not tested or not shown; ! = a repeat was not active; [ ] = dose if it differs, or a comment. Unless noted, the call rests on the fitted dose curve; in most records, active means well fitted curve in the direction sought with a large enough effect; inconclusive means small, poorly fitted or top-dose-only effect, or another doubt; inactive means no such curve, though single readings can be large; an effect the other way counts as inactive or inconclusive. Unless noted, on the % scale 0 is the no-effect control and ±100 the full control effect.
SMILES,IL1B secr inh,DT40 TDP1 CPT,RORg inh,VP16 counter,LDHA block,TDP1 cell noCPT
CCc1sc(C(=O)Nc2nc(C)cs2)cc1C,-9,?,5µM*,11µM*,0,?
Cc1ccc2[nH]c(C)c(CCNC(=S)NC(C)(C)C)c2c1,nt,nt,nt,nt,5,nt
C/C(=N\NC(N)=O)c1ccc(-n2ccnc2)cc1,-5,-5%,36%,-8%,-3,-2%
CCCCN(C(C)=O)c1c(CC)nc2ccc(C(=O)NCCOc3ccc(OC)cc3)cn12,-5,?,nt,nt,-4,13µM*
O=c1oc2ccccc2cc1-c1cn2cc(Cc3ccc(Cl)cc3)sc2n1,nt,3.3µM*,nt,nt,-9,2.6µM*
CCCN1CCN(CC2=C(C(=O)OC)C(c3ccc(C)cc3)NC(=O)N2)CC1 (configuration not stated),nt,nt,nt,nt,-1,nt
Cc1ccc2c(c1)C(O)(c1c(C)[nH]c3ccccc13)C(=O)N2 (configuration not stated),32,4%,57%,1%,-1,-19%
COC(=O)[C@@]12C[C@@H](CC(=O)NCC34CC5CC(CC(C5)C3)C4)C(=O)N(Cc3ccco3)C1=CCC(C)(C)C2,3,16µM*,nt,nt,-4,15µM*
COCCNCC(O)CON=C1c2ccccc2-c2ccccc21 (configuration not stated),-77*,?,-19%,0%,-7,?
CCOC(=O)Cn1nnnc1CN(CCc1ccccc1)Cc1cc2cc(CC)ccc2[nH]c1=O,10,18µM*,-10%,-2%,0,?
Cc1ccccc1NC(=S)NCCC(c1ccccc1)c1ccccc1,-62*,?,5µM*,13µM*,-8,?
CCOC(=O)c1ccc(NC(=O)CC2C(=O)N(c3cccc(OC)c3)C(=O)N2Cc2ccc(OC)cc2)cc1 (configuration not stated),nt,21µM*,nt,nt,2,?
CCCc1nnc2sc(-c3ccc4c(c3)OCO4)nn12,nt,nt,nt,nt,1,nt
CCOC(=O)CSc1nc2ccc(NC(=O)COc3ccccc3)cc2s1,nt,?,nt,nt,-2,-19%
CCN(CC)S(=O)(=O)c1ccc2nc(CCl)[nH]c2c1,-82*,26µM*,-8%,-19%,-6,?
O=C(Nc1cccnc1)C1Cc2c(-c3ccc4c(c3)OCO4)ccnc2O1 (configuration not stated),-57*,21µM*,nt,nt,4,1µM*
CC(=O)N/C(=C/c1ccccc1)c1ccncc1,nt,7.9µM*,nt,nt,4,11µM*
Cc1ccccc1/C=N/n1c(COc2ccccc2)n[nH]c1=S,8,25%,4.5µM*,?,-2,?
CCOC(=O)c1c(CN2CCCCC2)oc2ccc(OC)cc12,13,?,-32%,5%,-1,23µM*!
Cc1ccc(C(=O)NCCC2=CCCCC2)cc1S(=O)(=O)N1CCCCC1,-58*,?,nt,nt,-3,?
Cc1ccc(C(=O)Nc2cccc([N+](=O)[O-])c2)cc1S(=O)(=O)Nc1ccc(NC(=O)c2ccccc2)cc1,6,16µM*,?,0%,-2,16µM*
CC(C)(C)c1ccc2[nH]c(C(C)(C)C)c(C=O)c2c1,nt,nt,nt,nt,2,nt
Cc1cccc(C(=O)N2CCCC(CCC(=O)N3CCN(c4ccccn4)CC3)C2)c1C (configuration not stated),-21,?,15%,-5%,-10,?
O=C(c1sccc1-c1ccccc1)N1CCN(S(=O)(=O)c2cccc(F)c2)CC1,nt,nt,nt,nt,-6,nt
COc1ccc(OC)c(S(=O)(=O)N2CCN(C(=O)NC3CCCC3)CC2)c1,nt,nt,nt,nt,12,nt
SMILES,IL1B secr inh,DT40 TDP1 CPT,RORg inh,VP16 counter,LDHA block,TDP1 cell noCPT
CCOC(=O)c1ccc(-c2c(C(=O)OCC)oc3cc(O)c(CC)cc3c2=O)o1,0,15µM*,3.2µM*,?,0,12µM*
CCS(=O)(=O)CCSCCS(=O)(=O)CC,nt,nt,nt,nt,3,nt
COc1cccc(CN2CCN(Cc3cc4ccccc4[nH]3)CC2CCO)c1 (configuration not stated),-11,?,21%,-7%,-3,?
CCn1nc(C(=O)Nc2nccs2)c2ccccc2c1=O,nt,nt,nt,nt,2,nt
CC(C)Cn1c(=O)c2ccccc2n2c(CCC(=O)NCc3ccccc3Cl)nnc12,nt,2%,nt,nt,-2,-3%
CC(=O)N1CCN(S(=O)(=O)c2cccc(C(=O)OCc3csc(-c4ccccc4)n3)c2)CC1,nt,nt,nt,nt,-5,nt
CN1C(=O)NC2(O)C(=O)c3ccccc3C12O (configuration not stated),35,12µM*,-9%,-3%,-5,10µM*
Cn1c(CCN2CCCC2)nc2cc(NS(=O)(=O)c3ccc(F)cc3)ccc21,-56*,?,nt,nt,0,?
Cc1cc(C)nc(Nc2ccc(F)cc2)n1,-9,7%,-24%,3%,-6,1%
O/N=C(/Cc1ccccc1)c1ccc(O)cc1O,nt,nt,nt,nt,1,nt
CCOC(=O)C1(CCC(C)C)CC(CSc2nc3ccccc3[nH]2)OC1=O (configuration not stated),25,12µM*,0%,?,4,18µM*
Cc1cccc(NC(=O)CNC(=O)Cn2ncc(Cl)c(Cl)c2=O)c1C,-100*,12µM*,nt,nt,-13,9.2µM*
COC(=O)c1c(C)oc2ccc(OS(C)(=O)=O)cc12,nt,nt,nt,nt,7,nt
COc1cccc(/C=C/c2ccc3cccc(O)c3n2)c1,?,?,3.5µM*,11µM*,20,7.3µM*
O=c1cc(-c2ccccc2)[nH]c2cc(Cl)ccc12,43,0.46µM*,2%[96.6 µM],-8%[96.6 µM],-11,0.73µM*
Cn1nc(CC(=O)NCC2CCCCC2)c2ccccc2c1=O,nt,nt,nt,nt,6,nt
COC(=O)[C@]12CCCCC=C1N(CCc1ccc(OC)c(OC)c1)C(=O)[C@H](CC(=O)N1CCSCC1)C2,?,?,nt,nt,-6,?
Fc1ccccc1C1c2cccn2CCN1C(=S)Nc1ccc(Br)cc1 (configuration not stated),-86*,21µM*,?,-13%,0,?

# Screening results as filed in PubChem.
